# Compound activity from PubChem.
# A selection: hits, their analogues and other compounds. The true share with any hit is near 21%.
# Cycloheximide cs: counter-screen for Shiga toxin inhibitors: cycloheximide protein synthesis inhibition; cell reporter, cycloheximide protein synthesis inhibition counterscreen; hit rate 12% among 300,000; max response, %; in the data active = max response mostly above about 13%, no sharp cut-off; inactive = mostly below about 14%; note: read at 38.3 µM for the half of the compounds with a filed dose; 0% is about no effect
# NS1 function inh: inhibitors of influenza NS1 protein function; Potency, µM (series often up to 46.1 µM), without a hit: at the highest dose activity, positive = more growth; hit rate 0.4% among 270,000; calls by dose curve; note: potency is the fitted concentration of half-maximal effect; actives are rising curves; nearly all actives have a fitted effect of over 50% in size
#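 OD600 was taken as the measure of yeast growth restored by compound in an NS1-expressing S. cerevisiae strain. Cells had been washed out of glucose medium and diluted 1:100 into galactose -URA medium, pH 6.0.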
# Pf growth 96h: P. falciparum growth inhibition at 96 hour, primary screen for plastid delayed-death inhibitors. Potency, µM (highest dose often 28.7 µM), for inactives: at the top dose activity change, negative = inhibition, usual class: inhibitors. hit rate 6.9% among 320,000. P. falciparum luciferase reporter growth, 96 h; note: potency is the fitted concentration of half-maximal effect; % is set by controls: 0 for no effect and ±100 for the full control effect
#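 Erythrocytes infected with luciferase-expressing P. falciparum were dispensed at 2% hematocrit and 0.05% parasitemia (final), then incubated with compounds 96 hours at 37 C in 5% CO2. Luminescence after detection reagent addition reported growth.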
# Giardia FBPA inh: blocks Giardia fructose-bisphosphate aldolase activity; A8B2U2; Potency, µM (highest dose often 59.6 µM), without a hit: at the top dose activity, negative = inhibition, hits mostly inhibitors; purified Giardia FBPA; AID 2451; hit rate 0.71% among 290,000; note: potency is the fitted concentration of half-maximal effect; % is set by controls: 0 for no effect and ±100 for the full control effect; nearly all actives have a fitted effect of over 55% in size
# Target sequence (A8B2U2 whole entry, looked up): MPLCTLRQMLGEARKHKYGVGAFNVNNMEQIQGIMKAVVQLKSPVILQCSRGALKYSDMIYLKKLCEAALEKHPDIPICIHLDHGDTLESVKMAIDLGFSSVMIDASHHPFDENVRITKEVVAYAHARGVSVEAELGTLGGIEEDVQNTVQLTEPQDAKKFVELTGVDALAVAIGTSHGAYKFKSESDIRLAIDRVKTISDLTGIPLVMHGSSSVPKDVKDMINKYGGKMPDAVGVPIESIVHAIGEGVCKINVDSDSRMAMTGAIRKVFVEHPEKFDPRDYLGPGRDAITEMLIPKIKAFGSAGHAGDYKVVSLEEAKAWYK
#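 Giardia FBPA (40 nM reagent) was preincubated 10 min at RT with compound (up to 57.5 uM final), then substrate plus GAPDH/TPI/NAD/arsenate coupling system with diaphorase/resazurin was added; resorufin fluorescence (525/598 nm) was read after 20 min.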
# Shiga toxin inh: inhibitors of Shiga toxin in Vero cells; Vero cells, Shiga toxin protein synthesis inhibition reporter; inhibition, % at 38.7 µM; hit rate 9.2% among 290,000; AID 2315; in the data active = inhibition mostly above about 28%, no sharp cut-off; inactive = mostly below about 43%; note: 0% is about no effect
# Pf growth 48h: P. falciparum growth inhibition at 48 hours (one generation) | P. falciparum luciferase growth in erythrocytes, 48 h | Potency, µM (series often up to 28.7 µM), for the others: at the top dose activity change, negative = inhibition, most hits filed as inhibitors | hit rate 5.9% among 310,000 | AID 504832; note: potency is the fitted concentration of half-maximal effect; % is set by controls: 0 for no effect and ±100 for the full control effect
#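 Firefly luciferase activity from engineered P. falciparum reports growth; inhibitors lower the luminescent signal. Cultures contained 2% hematocrit erythrocytes at 0.1% final parasitemia.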
# * marks the source's active call; other numbers are inactive results; i = inactive; ? = inconclusive; nt = no result given; [ ] = dose if it differs, or a comment. Unless noted, calls come from the whole dose curve; as a rule, active = well fitted curve in the direction sought with a large enough effect; inconclusive = small, poorly fitted or top-dose-only effect, or another doubt; inactive = no such curve, though single readings can be large; an effect the other way counts as inactive or inconclusive.
SMILES,Cycloheximide cs,NS1 function inh,Pf growth 96h,Giardia FBPA inh,Shiga toxin inh,Pf growth 48h
COc1ccc(C)cc1NC(=O)CN1CCN(S(=O)(=O)c2ccc(C(C)C)cc2)CC1,1,-40%,30%,-4%,14,13µM*
COc1ccc(C(=O)Nc2nccs2)cc1,29*,0%,2%,12%,nt,197%
Fc1cccc(NC(=S)N2CCCCC2)c1,-2,-4%,2%,0%,-8,0%
Oc1ccccc1/C=N/N1CCCCC1,40*,nt,31%,-4%,85*,6%
Cc1cccc(N2CCN(CC(=O)Nc3ccc(S(=O)(=O)N4CCOCC4)cc3)CC2)c1C,-2,-22%,5%,nt,2,?
O=S(=O)(NCc1ccccc1)c1ccc(S(=O)(=O)N2CCCCC2)cc1,-3,3%,5.2µM*,6%,42,15%
COc1ccc(NC(=O)c2ccc3c(c2)C(=O)N(CC2CCCO2)C3=O)cc1 (stereo unspecified),-2,3%,?,3%,21,12%
CCOc1nc(OCC)c2cnn(C)c2n1,-2,-1%,84%,1%,-21,35%
Cc1cccc(C)c1NC(=O)CN(C)S(=O)(=O)c1ccc(-c2ccc(=O)[nH]n2)s1,7,?,3%,nt,-10,?
O=C(N/N=C/C=C/c1ccccc1)c1ccccc1Br,26*,-25%,-17%,-11%,41,1%
COCCC(=O)N1CCC(Oc2ccc(C(=O)NC3CCCCC3)cc2)CC1,-1,13%,?,-4%,-2,-11%
O=C(COC(=O)c1cncc(Br)c1)NC1CC1,16*,0%,36%,4%,-14,nt
CCCCNS(=O)(=O)c1ccc(NC(=O)c2c(-c3ccccc3Cl)noc2C)cc1,-6,1%,5.2µM*,-1%,-19,nt
c1ccc(Oc2cc(-n3cccn3)ncn2)cc1,54*,-3%,nt,-1%,74*,211%
N=c1c2c(-c3ccccc3)c(-c3ccccc3)n(Cc3ccco3)c2ncn1Cc1ccccc1,3,1%,2.6µM*,2%,12,nt
Nc1ccc2c(c1)Cc1ccccc1-2,34*,15%,60%,5%,64*,60%
COc1ccc(OCCn2nnc(-c3ccc(Cl)cc3)n2)cc1,2,-3%,-10%,3%,-9,12%
Nn1c(COc2cccc(Br)c2)nnc1SCC(=O)NCC1CCCO1 (stereo unspecified),nt,nt,-15%,nt,nt,?
Cc1c(-c2cccc(Cl)c2)nc2ccccc2c1C(=O)OC/C(O)=C(\C#N)c1nc2ccccc2[nH]1,-1,nt,10µM*,-17%,31,-30%
C=CCNC(=O)Nc1ccc(F)c(Cl)c1,3,-8%,-13%,0%,19,0%
Cc1cc(/C=C(\C#N)c2nc3ccccc3[nH]2)c(C)n1C,23*,17%,-99%,-3%,67*,-22%
Cc1ccc(S(=O)(=O)NCCC(=O)NNC(=O)COc2ccccc2Cl)cc1C,nt,nt,-69%,nt,nt,-26%
Oc1cccnc1SCc1ccccc1,nt,nt,109%,nt,nt,25%
C/C(=N\Nc1nnc2c3ccccc3n(C)c2n1)c1ccc(C)o1,13,-15%,?,-8%,29,?
COc1ccc(N2CCN(C(=O)C3CCN(S(=O)(=O)c4ccc5c(c4)oc(=O)n5C)CC3)CC2)cc1,5,-3%,26%,-1%,9,?
SMILES,Cycloheximide cs,NS1 function inh,Pf growth 96h,Giardia FBPA inh,Shiga toxin inh,Pf growth 48h
CC(C)(C)OC(=O)N1CCN(c2ccc(NC(=O)c3ccco3)cc2)CC1,7,-32%,2%,8%,14,7.4µM*
CC(C(=O)N1CCOCC1)(c1ccccc1)c1ccccc1,-1,13%,-9%,-12%,12,?
O=c1oc2ccccc2cc1-c1nc2c(s1)CCc1ccccc1-2,21*,12%,10%,7.9µM*,63,?
CCc1nnc(NC(=O)Nc2ccc(OC)cc2)s1,24*,-5%,2%,-1%,25,nt
CCN1CCN(c2ccc(NC(=O)c3ccc4c(c3)[nH]c(=O)n4Cc3ccc(F)cc3)cc2)CC1,-3,28%,13µM*,1%,10,7.4µM*
CCn1nc(C)c(CN2CCN(Cc3cccc(OC)c3)C(CCO)C2)c1C (stereo unspecified),4,4%,12µM*,0%,-11,-3%
CN(C(=O)c1ccc(OC2CCN(S(=O)(=O)N(C)C)CC2)cc1)C1CCCCC1,11,1%,-6%,3%,27,-14%
CCn1cc(/C=N/NC(=O)c2ccc3c(c2)OCO3)c(C)n1,16*,-1%,nt,-2%,48,12%
COc1ccc(N2CC(C(=O)Nc3cccc(OC(C)C)c3)CC2=O)cc1 (stereo unspecified),1,8%,?,0%,-7,24%
CN1CCN(P(=O)(c2ccccc2)c2nc3ccccc3s2)CC1 (stereo unspecified),-1,-2%,13µM*,-3%,0,1%
COc1cccc(CNC(=O)C(CC(C)C)NC(=O)c2ccccc2C)c1 (stereo unspecified),2,-3%,-14%,1%,-9,nt
Cc1ccc2oc(=O)n(CCOc3ccccc3)c2c1,35*,-11%,-18%,2%,39*,?
COCCC(=O)Nc1ccc2c(c1)CN(C(=O)CSC)CC2,7,1%,57%,-1%,31,50%
Cc1ccc(S(=O)(=O)NC2CCCCC2)c(C)c1NS(C)(=O)=O,-4,-9%,29%,-3%,-13,26%
CCc1nnc(NC(=O)CCC(=O)NCCc2ccc(OC)c(OC)c2)s1,-3,19%,17%,4%,-5,-2%
Cc1c(C)n(Cc2ccccc2)c2ncnc(Cl)c12,7,-13%,19%,-4%,1,10%
Cc1cc(C(=O)OC(C(=O)Nc2cccc(C(F)(F)F)c2)c2ccccc2)c(C)o1 (stereo unspecified),8,5%,5.2µM*,-7%,-5,9.3µM*
O=S(=O)(/C=C/c1ccccc1)N1CCOCC1,-1,-6%,40%,7%,-3,6%
O=C(/C=C\c1ccco1)Nc1ccc(N2CCN(C(=O)c3ccccc3)CC2)cc1,-3,14%,5.9µM*,6%,5,?
O=C(NCc1ccccc1)Nc1cccn(Cc2ccccc2Cl)c1=O,3,-7%,?,?,50*,?
CCn1c(Cc2ccccc2)nnc1SCC(=O)Nc1ccccc1O,-2,nt,37%,-4%,8,-15%[5.75 µM]
